Bioassay records as filed in PubChem BioAssay.
Hits are enriched below; roughly 2.4% of the tested compounds scored in any of these assays.
FEN1 inh-1: human FEN1 inhibition. P39748. Recombinant FEN1 flap cleavage, fluorescence, 15 min. Potency, µM (highest dose often 114 µM), usual class: inhibitors. 0.35% of 390,000 active; further: nearly all actives have a fitted effect of over 65% in size
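FEN1 at 10 nM preincubated with compounds 15 min at room temperature, then flap DNA substrate added at 50 nM final. Signal read at 0 and 15 min; concentration-response fitted with four-parameter Hill equation.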
WRN inhibitor: blocks human WRN helicase. WRN helicase unwinding, fluorescent forked duplex, kinetic. Potency, µM (series often up to 114 µM), usual class: inhibitors. 0.46% of 360,000 active. AID 651768; further: nearly all actives have a fitted effect of over 55% in size
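Kinetic red-fluorescence monitoring (525/598 nm) tracks WRN helicase activity after 100 nM fluorophore-quencher forked duplex and 2 mM ATP are added to 20 nM enzyme pretreated 15 min at room temperature with compound.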
Pol eta inh-1: inhibitors of human DNA polymerase eta | recombinant Pol eta, fluorescent DNA replication assay | Potency, µM (series often up to 114 µM), most hits filed as inhibitors | 1.2% of 390,000 active | AID 588591
Target sequence (Q9Y253 whole entry, looked up): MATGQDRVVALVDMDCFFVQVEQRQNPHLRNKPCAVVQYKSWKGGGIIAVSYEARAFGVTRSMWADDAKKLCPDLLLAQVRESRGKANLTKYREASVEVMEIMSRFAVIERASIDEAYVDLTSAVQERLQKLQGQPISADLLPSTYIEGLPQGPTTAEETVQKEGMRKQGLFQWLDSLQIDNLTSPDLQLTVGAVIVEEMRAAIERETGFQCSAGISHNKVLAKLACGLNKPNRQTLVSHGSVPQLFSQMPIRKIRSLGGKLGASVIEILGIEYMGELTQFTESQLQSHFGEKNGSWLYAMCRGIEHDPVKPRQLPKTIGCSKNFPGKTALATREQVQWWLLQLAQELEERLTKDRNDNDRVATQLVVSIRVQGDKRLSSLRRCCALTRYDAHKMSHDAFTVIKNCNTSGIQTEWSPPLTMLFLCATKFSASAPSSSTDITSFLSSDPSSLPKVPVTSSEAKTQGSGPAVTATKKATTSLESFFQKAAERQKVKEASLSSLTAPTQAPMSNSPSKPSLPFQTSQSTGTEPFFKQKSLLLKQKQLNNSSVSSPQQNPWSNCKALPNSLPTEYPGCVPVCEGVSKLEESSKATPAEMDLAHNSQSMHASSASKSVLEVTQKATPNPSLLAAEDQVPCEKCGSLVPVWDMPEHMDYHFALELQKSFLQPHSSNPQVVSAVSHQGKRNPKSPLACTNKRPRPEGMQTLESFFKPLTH
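Fluorescent replication assay: 50 nM final substrate added after a 15 min room-temperature compound preincubation with 10 nM enzyme. Signal taken at 0 min and again at 10 min.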
Pol iota inh: inhibitors of human DNA polymerase iota. 1% of 390,000 active. Pol iota fluorescent replication assay, 10 min. Potency, µM (series often up to 115 µM), hits mostly inhibitors. Q9UNA4. AID 588590
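Fluorescent replication assay read twice, at 0 min and 10 min after adding 50 nM (final) substrate. Enzyme (10 nM) and compounds were first incubated 15 min at room temperature; enzyme-free buffer wells were negative controls.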
Pol kappa inh-1: inhibitors of human DNA polymerase kappa | Potency, µM (titrated, usually from 107 µM), actives largely listed as inhibitors | purified Pol kappa, fluorescent DNA synthesis assay, 10 min | 0.53% of 400,000 active | Q9UBT6 | AID 588579
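Kinetic fluorescence readout at 0 and 10 min followed reaction start with substrate at 50 nM final. Beforehand, enzyme (10 nM Pol kappa) stood 15 min with compound at room temperature; buffer-only wells were negative controls.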
POLB inh: inhibitors of human DNA polymerase beta; Pol beta primer extension/strand displacement, fluorescence kinetic; Potency, µM (doses to about 114 µM), hits mostly inhibitors; 1.3% of 340,000 active; AID 485314
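10 nM enzyme + cpd, 15 min RT; start with substrate 50 nM final; read 0 min and after 10 min RT. Corrected, normalized data; 4-parameter Hill curve fit.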
BAZ2B confirm: confirmation of human BAZ2B bromodomain inhibitors; shares compounds with Pol kappa inh-1; AlphaScreen BAZ2B / biotin-H3K14Ac peptide displacement; Potency, µM, usual class: inhibitors; 100% of 25 active; calls by dose curve
AlphaScreen ctr: counter-screen for BAZ2B inhibitors: AlphaScreen signal interference; shares compounds with Pol kappa inh-1; AlphaScreen biotin-His6 peptide bead counterscreen, signal decrease; Potency, µM (doses to about 57.1 µM), most hits filed as inhibitors; 25 tested, under 10 active;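 active means clear concentration-dependent signal drop in the bead assay lacking the target, so a primary-screen artifact; inconclusive means weak, partial or single-dose response; inactive means no response, so a real primary hit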
TbPGK inh: TbPGK inhibition, hit validation; Potency, µM (highest dose often 57.5 µM), actives largely listed as inhibitors; shares compounds with Pol kappa inh-1; AID 686980; 79% of 500 active; TbPGK coupled GAPDH assay, Kinase-Glo luminescence; further: nearly all actives have a fitted effect of over 65% in size
POLI cherry-pick: Human Pol iota inhibitor confirmatory assay; shares compounds with Pol kappa inh-1; Pol iota primer extension, TAMRA/BHQ fluorescence; Potency, µM, usual class: inhibitors; 77% of 1,500 active
Pol kappa inh-2: Pol kappa (human) inhibition, cherry-pick confirmation; purified Pol-kappa, fluorescent strand-displacement substrate; Potency, µM, hits mostly inhibitors; shares compounds with Pol eta inh-1; 76% of 920 active
Pol eta inh-2: confirmation of human DNA polymerase eta inhibitors; shares compounds with Pol eta inh-1; Pol eta primer extension, TAMRA/BHQ fluorescence, 10 min; Potency, µM, usual class: inhibitors; 64% of 2,600 active
FEN1 inh-2: confirmation of human FEN1 inhibitors; AID 720498; Potency, µM, actives largely listed as inhibitors; shares compounds with FEN1 inh-1; FEN1 flap cleavage, TAMRA/BHQ2 fluorogenic DNA substrate; 79% of 880 active; further: nearly all actives have a fitted effect of over 60% in size
Each line names hits and unclear results; the compound was inactive in the other large screens (follow-up assays come after a bar, where shown). Unless noted, the call rests on the fitted dose curve; in most records, active means well fitted curve in the direction sought with a large enough effect; inconclusive means small, poorly fitted or top-dose-only effect, or another doubt; inactive means no such curve, though single readings can be large; an effect the other way counts as inactive or inconclusive.

C=Cc1cc(OC)c2c(c1)c(=O)oc1c2cc(OC)c2c(O)ccc(C3OC(C)C(O)C(C)(O)C3O)c21 (centres undefined)	FEN1 inh-1 1.26µM, WRN inhibitor 10µM, Pol eta inh-1 1.41µM, Pol iota inh 2.51µM, Pol kappa inh-1 3.98µM (no result: POLB inh) | POLI cherry-pick 4.74 | Pol eta inh-2 10.7 | FEN1 inh-2 1.69
O=C1NC(=O)N(c2ccc(Cl)cc2)C(=O)/C1=C\c1ccc(Sc2nc3ccccc3[nH]2)o1	FEN1 inh-1 79.4µM, WRN inhibitor 25.1µM, Pol eta inh-1 17.8µM, Pol iota inh inconclusive, Pol kappa inh-1 20µM, POLB inh 22.4µM | POLI cherry-pick 37.7 | Pol kappa inh-2 15 | Pol eta inh-2 26.9
O=C(CSc1nc(-c2ccc(F)cc2)nc2c1Cc1ccccc1O2)Nc1cccc(C(=O)O)c1	FEN1 inh-1 inconclusive, WRN inhibitor inconclusive, Pol eta inh-1 10µM, Pol iota inh 5.62µM, Pol kappa inh-1 8.91µM, POLB inh 2.82µM | BAZ2B confirm 28.2 | AlphaScreen ctr inactive | TbPGK inh 1.63µM | POLI cherry-pick 3.36 | Pol eta inh-2 75.7 | FEN1 inh-2 26.9
CCOC(=O)c1ccc(N=Cc2c(O)n(-c3ccc(OC)cc3)c(=S)[nH]c2=O)cc1	FEN1 inh-1 inconclusive, WRN inhibitor inconclusive, Pol eta inh-1 inconclusive | POLI cherry-pick 3.77 | FEN1 inh-2 9.53
O=C(Cn1cnc2ccccc2c1=O)NCc1cccs1	none
CCOc1cncc(/C=C/CCNC)c1	none (no result: FEN1 inh-1, WRN inhibitor, Pol eta inh-1, Pol iota inh, POLB inh)
N#Cc1cc2c(nc1SCC(=O)Nc1cccc(F)c1)C1CCN2CC1	none (no result: WRN inhibitor)
C[n+]1c2ccccc2nc2ccc(NCCO)cc21	FEN1 inh-1 39.8µM, WRN inhibitor 4.74µM, Pol eta inh-1 39.8µM, Pol iota inh inconclusive, Pol kappa inh-1 44.7µM, POLB inh 28.2µM | POLI cherry-pick 75.2 | Pol kappa inh-2 42.3 | Pol eta inh-2 67.5 | FEN1 inh-2 42.6
CN1C(=O)C(=Cc2ccc(Sc3ccccc3)o2)C(=O)N(C)C1=S	WRN inhibitor inconclusive, Pol eta inh-1 44.7µM, Pol iota inh inconclusive, Pol kappa inh-1 inconclusive (no result: POLB inh) | POLI cherry-pick inconclusive | Pol kappa inh-2 16.8 | Pol eta inh-2 37.9 | FEN1 inh-2 84.9
C[C@]12CC[C@H]3[C@@H](CC[C@@]45O[C@@H]4C(=O)C(C#N)C[C@]35C)[C@@H]1CC[C@@H]2O (some centres undefined)	none (no result: FEN1 inh-1, WRN inhibitor, Pol eta inh-1, Pol iota inh, POLB inh)
Cc1ccc2c(C)c3ccc4ccccc4c3c[n+]2c1	FEN1 inh-1 8.91µM, Pol eta inh-1 inconclusive, Pol iota inh 79.4µM, Pol kappa inh-1 39.8µM (no result: POLB inh) | POLI cherry-pick 26.7 | Pol kappa inh-2 4.74 | FEN1 inh-2 6.75
COc1ccc(/C(=N/OC(C)=O)c2nccc3cc(OC)c(OC)cc23)cc1OC	none
C=CCn1c(CSc2ccccc2[N+](=O)[O-])n[nH]c1=S	FEN1 inh-1 inconclusive, WRN inhibitor 39.8µM, Pol eta inh-1 12.6µM, Pol iota inh 8.91µM, Pol kappa inh-1 50.1µM, POLB inh 10µM | POLI cherry-pick 53.2 | Pol eta inh-2 23.9 | FEN1 inh-2 75.7
C[C@@H](NC(=O)[C@@H](N)Cc1ccc(O)cc1)C(=O)NCC(=O)N(C)[C@@H](Cc1ccccc1)C(=O)NCCO	none (no result: FEN1 inh-1, WRN inhibitor, Pol eta inh-1, Pol iota inh, POLB inh)
CCOC(=O)C1=C(C)N=c2s/c(=C\c3ccc(OCC(=O)O)cc3)c(=O)n2C1c1ccc(Cl)cc1 (centres undefined)	FEN1 inh-1 inconclusive, WRN inhibitor inconclusive, Pol eta inh-1 inconclusive, Pol iota inh inconclusive, Pol kappa inh-1 50.1µM, POLB inh 22.4µM | BAZ2B confirm 14.1 | AlphaScreen ctr inactive | TbPGK inh 4.61µM | POLI cherry-pick 21.2 | FEN1 inh-2 75.7
CNc1ccc2nc3ccccc3[n+](C)c2c1	FEN1 inh-1 inconclusive, WRN inhibitor 2.99µM, Pol eta inh-1 50.1µM, Pol iota inh 35.5µM, Pol kappa inh-1 20µM, POLB inh 28.2µM | POLI cherry-pick 75.2 | Pol kappa inh-2 18.9 | Pol eta inh-2 67.5 | FEN1 inh-2 37.9
CN(C)C(CSC(N)=O)CSC(N)=O	none (no result: FEN1 inh-1, WRN inhibitor, Pol eta inh-1, Pol iota inh, POLB inh)
Cc1ccc(-n2c(C)cc(/C=C3/C(=O)NC(=O)N(C)C3=O)c2C)cc1	Pol iota inh inconclusive
O=C(NC1CCCCC1)c1cn(CCN2CCOCC2)c2cc(Cl)ccc2c1=O	none (no result: FEN1 inh-1, WRN inhibitor, Pol eta inh-1, Pol iota inh, POLB inh)
COc1cc2c(ccc3c4cc(OC)c(OC)cc4c[n+](C)c23)cc1O	FEN1 inh-1 3.55µM, WRN inhibitor inconclusive, Pol eta inh-1 inconclusive, Pol iota inh inconclusive, Pol kappa inh-1 31.6µM (no result: POLB inh) | POLI cherry-pick 18.9 | FEN1 inh-2 2.69
CC(C)(C)OC(=O)N(CCc1ccccc1)Cc1ccc(OCc2cccc(NC(=O)c3ccccc3)c2)cc1	FEN1 inh-1 inconclusive, Pol iota inh inconclusive (no result: POLB inh)
COc1ccc(N=Cc2c(O)n(-c3ccc(C)cc3)c(=O)[nH]c2=O)cc1	none
